From PubChem BioAssay
Results filed as inconclusive are left out. The source made the active and inactive calls.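 How the source made its calls, unless noted: active means inhibition above 50%, about 3 SD of the validation set; inactive means the rest.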

Experiments:
[1] = yeast TOR pathway RPL19A-GFP modulators, primary screen, cell-based, S. cerevisiae, multiplex flow cytometry (AID 1862; in the data active means percent of DMSO control GFP below about 86%;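 further: lower values mimic rapamycin by blocking the RPL19A rise seen in DMSO cells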); conditions: S. cerevisiae RPL19A-GFP strain, flow cytometry fluorescence, 3 h; at 10 µM; stronger effect = lower value
[2] = modulators of MEP2-GFP levels in yeast, primary screen, S. cerevisiae, multiplex flow cytometry (AID 1867;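 active means GFP response, as percent of the DMSO control, above the screen-wide mean plus 3 SD, about 139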;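 further: median GFP channel fluorescence of barcode-gated MEP2-GFP cells measured by flow cytometry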); conditions: S. cerevisiae MEP2-GFP strain, 3 h, at 10 µM, stronger effect = higher value, 100% means same as DMSO wells
[3] = modulators of CIT2-GFP expression in yeast, primary screen, S. cerevisiae, GFP fusion, multiplex flow cytometry (AID 1870;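 active means percent response above a set limit, the screen-wide mean plus 3 SD, cut at about 130% in these data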;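 further: barcoded CIT2-GFP strain pooled with four other GFP strains with rapamycin as positive control; median GFP fluorescence per well over plate mean of DMSO wells so 100% = DMSO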); conditions: 3 h, at 10 µM, stronger effect = higher value
[4] = modulators of LAP4-GFP expression in yeast, primary screen, S. cerevisiae, multiplex flow cytometry (AID 1873;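 active means GFP signal, as percent of the solvent control, above the screen mean plus 3 SD, about 149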); conditions: 3 h, at 10 µM, stronger effect = higher value
[5] = modulators of AGP1-GFP expression in yeast TOR pathway, primary screen, cell-based, multiplex flow cytometry, S. cerevisiae (AID 1887;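 active means GFP signal above the screen-wide mean plus 3 SD, that is over about 124.5% of the solvent control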;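 further: AGP1-GFP fusion strain of S. cerevisiae within a five-strain barcoded multiplex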); conditions: 3 h, at 10 µM, stronger effect = higher value
[6] = inhibitors of CD8+ T cell-vesicle binding, pilot screen, LFA-1/ICAM-1 modulator project, MLPCN validation set, flow cytometry (AID 2523;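 active means response below a set limit, under 55% cells CD8-positive and vesicle-bound, and CD8 cells' 90th-percentile brightness under 279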;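 on vesicle binding response: mean PE anti-B7-1 fluorescence of CD8+ cells relative to row control; 100% = QL9-loaded vesicles with DMSO vehicle in the same plate row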); conditions: 2C mouse CD8+ T cells, at 7 µM, stronger effect = lower value; double positive events: measured here: CD8+/vesicle+ event percentage
[7] = biological target: Integrin beta-1 (Homo sapiens) + Integrin alpha-4 (Homo sapiens) (UniProt P13612+P05556); assay: inhibition of HUTS-21 binding to VLA-4, pilot screen, VLA-4 allosteric modulator project, U937 cells, HUTS-21 mAb, flow cytometry, validation set (AID 2674); conditions: HUTS-21 LIBS mAb binding, at 6.7 µM, stronger effect = higher value, binding induced by LDV ligand;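 further: antibody binding induced by the VLA-4 ligand LDV present at three times its Kd; 0% = LDV ligand with antibody and no compound and 100% = antibody without LDV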
Chain of Integrin beta-1 (Homo sapiens) + Integrin alpha-4 (Homo sapiens) (P05556 whole entry, looked up): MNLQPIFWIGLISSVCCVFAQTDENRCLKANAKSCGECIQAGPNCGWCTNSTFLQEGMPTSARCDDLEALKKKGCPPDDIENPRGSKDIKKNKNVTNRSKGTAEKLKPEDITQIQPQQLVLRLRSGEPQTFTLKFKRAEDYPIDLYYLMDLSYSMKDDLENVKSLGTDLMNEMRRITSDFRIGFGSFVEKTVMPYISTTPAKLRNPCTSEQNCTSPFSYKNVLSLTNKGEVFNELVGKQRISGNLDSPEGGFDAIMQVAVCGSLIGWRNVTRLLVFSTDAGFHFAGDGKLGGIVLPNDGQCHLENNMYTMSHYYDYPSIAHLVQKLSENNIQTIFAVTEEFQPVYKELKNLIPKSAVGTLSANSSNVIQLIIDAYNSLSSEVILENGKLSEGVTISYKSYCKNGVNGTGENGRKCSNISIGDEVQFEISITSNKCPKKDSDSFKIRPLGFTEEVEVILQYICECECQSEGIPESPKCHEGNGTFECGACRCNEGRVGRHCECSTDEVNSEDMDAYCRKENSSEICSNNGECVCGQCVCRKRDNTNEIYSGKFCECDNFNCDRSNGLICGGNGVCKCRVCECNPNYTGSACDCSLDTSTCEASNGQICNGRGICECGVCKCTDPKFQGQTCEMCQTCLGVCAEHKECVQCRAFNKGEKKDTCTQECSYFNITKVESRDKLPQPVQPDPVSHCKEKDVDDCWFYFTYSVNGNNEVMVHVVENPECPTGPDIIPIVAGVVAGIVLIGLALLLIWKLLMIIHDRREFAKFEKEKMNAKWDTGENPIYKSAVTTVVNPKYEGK
Chain of Integrin beta-1 (Homo sapiens) + Integrin alpha-4 (Homo sapiens) (P13612 whole entry, looked up): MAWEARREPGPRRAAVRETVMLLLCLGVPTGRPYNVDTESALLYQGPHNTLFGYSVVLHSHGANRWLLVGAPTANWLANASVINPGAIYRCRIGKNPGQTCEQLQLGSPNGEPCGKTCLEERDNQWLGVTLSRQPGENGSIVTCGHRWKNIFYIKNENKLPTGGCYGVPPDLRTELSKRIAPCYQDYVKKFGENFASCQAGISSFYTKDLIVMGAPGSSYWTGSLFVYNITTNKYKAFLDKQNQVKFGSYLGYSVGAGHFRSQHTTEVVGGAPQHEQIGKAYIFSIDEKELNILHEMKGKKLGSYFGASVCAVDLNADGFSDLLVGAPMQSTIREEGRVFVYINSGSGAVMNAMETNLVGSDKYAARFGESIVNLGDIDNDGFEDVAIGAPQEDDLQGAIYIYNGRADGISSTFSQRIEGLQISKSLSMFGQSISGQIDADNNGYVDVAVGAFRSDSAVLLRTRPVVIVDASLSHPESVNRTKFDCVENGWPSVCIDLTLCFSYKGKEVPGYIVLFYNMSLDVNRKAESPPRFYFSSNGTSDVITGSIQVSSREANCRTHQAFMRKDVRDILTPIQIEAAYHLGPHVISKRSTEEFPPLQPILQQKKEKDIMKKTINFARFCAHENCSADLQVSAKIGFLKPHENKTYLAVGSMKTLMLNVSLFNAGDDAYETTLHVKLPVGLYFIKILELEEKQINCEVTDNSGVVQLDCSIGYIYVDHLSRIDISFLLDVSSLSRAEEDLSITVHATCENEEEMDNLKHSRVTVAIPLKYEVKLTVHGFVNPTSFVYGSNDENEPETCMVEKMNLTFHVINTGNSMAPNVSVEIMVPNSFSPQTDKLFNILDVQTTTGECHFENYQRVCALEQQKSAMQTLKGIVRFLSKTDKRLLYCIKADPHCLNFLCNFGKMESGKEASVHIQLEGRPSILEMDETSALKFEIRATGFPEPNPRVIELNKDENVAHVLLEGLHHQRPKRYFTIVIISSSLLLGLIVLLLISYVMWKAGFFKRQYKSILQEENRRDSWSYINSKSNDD

[8] = superoxide lowering in aged yeast cells, pilot screen, validation compound set (AID 2706;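 active means superoxide response below 65% of plate, a cut near 3 SD across the whole screen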;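 further: yeast exposed to compound for one week at 30 degrees C before staining; 100% = mean of all compound wells on the same plate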); conditions: S. cerevisiae aging, superoxide DHE fluorescence; at 10 µM; stronger effect = lower value
[9] = biological target: Beta-adrenergic receptor kinase 1 (Homo sapiens) (UniProt P25098); assay: GRK2 binders displacing RNA aptamer, biochemical, validation, human GRK2, bead flow cytometry (AID 488806;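 active means aptamer binding inhibition above 30%, about 3 SD of noise from non-fluorescent compounds; inactive means inhibition at or below 30%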); conditions: bead-bound GRK2, FAM-aptamer displacement, at 10 µM, stronger effect = higher value
Chain of Beta-adrenergic receptor kinase 1 (Homo sapiens) (P25098 whole entry, looked up): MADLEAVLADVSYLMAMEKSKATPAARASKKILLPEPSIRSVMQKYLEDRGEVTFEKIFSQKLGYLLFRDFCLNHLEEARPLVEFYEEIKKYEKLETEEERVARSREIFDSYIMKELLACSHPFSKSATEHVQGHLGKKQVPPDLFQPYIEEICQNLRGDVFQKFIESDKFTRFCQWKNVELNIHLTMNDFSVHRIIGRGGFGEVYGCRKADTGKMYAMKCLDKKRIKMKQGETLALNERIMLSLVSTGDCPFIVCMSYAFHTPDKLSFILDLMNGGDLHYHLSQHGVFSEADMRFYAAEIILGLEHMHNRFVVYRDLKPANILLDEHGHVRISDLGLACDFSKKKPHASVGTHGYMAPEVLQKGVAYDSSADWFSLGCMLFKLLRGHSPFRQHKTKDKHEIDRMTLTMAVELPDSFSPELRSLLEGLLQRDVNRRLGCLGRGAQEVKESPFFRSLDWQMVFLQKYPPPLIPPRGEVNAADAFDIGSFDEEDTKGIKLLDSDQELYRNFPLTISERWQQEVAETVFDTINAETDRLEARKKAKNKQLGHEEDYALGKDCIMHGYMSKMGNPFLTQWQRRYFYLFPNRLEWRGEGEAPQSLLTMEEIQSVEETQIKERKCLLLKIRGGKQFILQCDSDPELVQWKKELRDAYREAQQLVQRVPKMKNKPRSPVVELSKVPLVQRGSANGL

[10] = biological target: Beta-2 adrenergic receptor (Homo sapiens) (UniProt P07550); assay: beta2AR agonists driving receptor internalization, pilot screen, cell-based, FAP fluorogen, flow cytometry, validation set (AID 504459;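 active means percent response above 42, roughly 3 SD of non-fluorescent test compounds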;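 further: agonist-driven loss of surface beta2AR via internalization measured by FAP dye flow cytometry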); conditions: Am2.2-beta2AR cells, FAP surface receptor flow cytometry; at 10 µM; stronger effect = higher value
Chain of Beta-2 adrenergic receptor (Homo sapiens) (P07550 whole entry, looked up): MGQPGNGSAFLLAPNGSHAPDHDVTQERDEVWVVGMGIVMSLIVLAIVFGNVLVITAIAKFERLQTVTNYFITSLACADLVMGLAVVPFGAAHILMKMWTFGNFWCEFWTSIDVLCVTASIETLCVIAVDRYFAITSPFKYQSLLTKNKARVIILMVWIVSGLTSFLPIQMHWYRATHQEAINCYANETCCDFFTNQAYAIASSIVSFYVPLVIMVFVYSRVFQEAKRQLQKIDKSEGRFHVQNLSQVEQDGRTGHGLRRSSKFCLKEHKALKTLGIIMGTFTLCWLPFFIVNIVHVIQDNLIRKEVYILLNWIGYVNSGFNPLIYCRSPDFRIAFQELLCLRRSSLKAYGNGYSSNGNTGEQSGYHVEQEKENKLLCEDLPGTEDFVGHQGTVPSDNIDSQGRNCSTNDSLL

[11] = biological target: AP-2 complex subunit beta (Homo sapiens) (UniProt P63010); assay: inhibitors of arrestin peptide binding to AP2, pilot screen, biochemical, validation set, GST-AP2 beads, flow cytometry (AID 504541;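 active means inhibition above 54%, about 3 SD of non-fluorescent compounds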;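 further: AP2 carries R879A mutation and is captured from E. coli lysate; bead-bound FITC arrestin peptide fluorescence measuring arrestin peptide binding to AP2; 0% = DMSO wells and 100% = excess unlabeled arrestin peptide control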); conditions: FITC arrestin peptide, at 10 µM, stronger effect = higher value, AP2 beta2 appendage fragment, R879A mutant
Chain of AP-2 complex subunit beta (Homo sapiens) (P63010 whole entry, looked up, the tested form may be a part, one chain of several): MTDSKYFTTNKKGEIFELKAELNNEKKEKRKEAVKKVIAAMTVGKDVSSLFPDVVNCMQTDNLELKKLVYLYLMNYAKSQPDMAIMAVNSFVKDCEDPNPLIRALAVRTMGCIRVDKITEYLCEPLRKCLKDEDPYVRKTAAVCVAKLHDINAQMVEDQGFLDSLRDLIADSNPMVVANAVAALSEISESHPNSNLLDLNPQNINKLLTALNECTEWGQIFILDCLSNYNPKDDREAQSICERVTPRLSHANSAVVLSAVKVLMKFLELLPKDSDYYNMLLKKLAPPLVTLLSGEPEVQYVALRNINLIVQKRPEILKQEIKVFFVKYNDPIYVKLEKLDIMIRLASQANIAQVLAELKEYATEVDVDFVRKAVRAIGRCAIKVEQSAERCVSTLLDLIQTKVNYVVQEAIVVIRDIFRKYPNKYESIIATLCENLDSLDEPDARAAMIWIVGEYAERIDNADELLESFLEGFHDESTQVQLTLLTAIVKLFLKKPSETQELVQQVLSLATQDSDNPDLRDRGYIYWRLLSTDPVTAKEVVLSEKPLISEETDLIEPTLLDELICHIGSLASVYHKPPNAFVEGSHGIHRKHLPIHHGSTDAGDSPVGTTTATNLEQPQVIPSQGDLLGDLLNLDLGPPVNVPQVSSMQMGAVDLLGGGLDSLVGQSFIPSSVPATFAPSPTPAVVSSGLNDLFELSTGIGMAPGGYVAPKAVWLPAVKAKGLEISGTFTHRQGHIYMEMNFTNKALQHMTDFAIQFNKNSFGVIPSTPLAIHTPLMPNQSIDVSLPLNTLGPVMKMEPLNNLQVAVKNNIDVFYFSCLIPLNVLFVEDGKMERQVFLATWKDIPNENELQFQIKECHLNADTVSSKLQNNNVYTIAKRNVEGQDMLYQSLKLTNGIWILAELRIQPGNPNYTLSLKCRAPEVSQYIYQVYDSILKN

[12] = yeast V-ATPase proton transport modulators, S. cerevisiae, pHLuorin, HTS validation (AID 504600; in the data active means response above about 15%;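 further: plate controls were DMSO for no effect and reference compound for full effect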); conditions: S. cerevisiae pHLuorin cytosolic pH, at 10 µM, stronger effect = higher value
[13] = test system: anti-desmoglein-3 scFv antibody binding to human DSG3; assay: inhibitors of anti-DSG3 scFv binding to DSG3, pilot screen, biochemical, validation compound set, bead-based, flow cytometry (AID 588368;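 active means binding below the plate cutoff, the plate median minus 3 SD, with a reading above zero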;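 further: signal is the median channel fluorescence of bead-bound GFP antibody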); conditions: Protein G beads, DSG3-Fc, scFv-GFP binding, at 10 µM, stronger effect = lower value
[14] = inhibitors of fungal efflux pumps CDR1, CDR2, MDR1, pilot screen, validation compound set, multiplex, phenotypic (AID 588506;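 active means efflux inhibition above 0.42, the validation set average plus 4 SD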;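 further: Nile Red retained in cells so higher fluorescence means more efflux inhibition; 0 = negative control wells and 1 = enniatin B 25 µM full block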); conditions: S. cerevisiae pump-expressing triplex, Nile Red efflux flow cytometry; at 10 µM; stronger effect = higher value; the pumps come from Candida albicans
[15] = biological target: ATP-binding cassette sub-family B member 6 (Homo sapiens) (UniProt Q9NP58); assay: ABCB6 transporter inhibitors, pilot screen, K562-ABCB6 cells, flow cytometry, validation set (AID 588550;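 active means inhibition above the screen-wide mean plus 3 SD, about 51%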;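 further: 0% = DMSO wells and 100% = benzethonium chloride 70 µM positive control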); conditions: K562-ABCB6 porphyrin accumulation, 1 h, at 10 µM, stronger effect = higher value
Chain of ATP-binding cassette sub-family B member 6 (Homo sapiens) (Q9NP58 whole entry, looked up): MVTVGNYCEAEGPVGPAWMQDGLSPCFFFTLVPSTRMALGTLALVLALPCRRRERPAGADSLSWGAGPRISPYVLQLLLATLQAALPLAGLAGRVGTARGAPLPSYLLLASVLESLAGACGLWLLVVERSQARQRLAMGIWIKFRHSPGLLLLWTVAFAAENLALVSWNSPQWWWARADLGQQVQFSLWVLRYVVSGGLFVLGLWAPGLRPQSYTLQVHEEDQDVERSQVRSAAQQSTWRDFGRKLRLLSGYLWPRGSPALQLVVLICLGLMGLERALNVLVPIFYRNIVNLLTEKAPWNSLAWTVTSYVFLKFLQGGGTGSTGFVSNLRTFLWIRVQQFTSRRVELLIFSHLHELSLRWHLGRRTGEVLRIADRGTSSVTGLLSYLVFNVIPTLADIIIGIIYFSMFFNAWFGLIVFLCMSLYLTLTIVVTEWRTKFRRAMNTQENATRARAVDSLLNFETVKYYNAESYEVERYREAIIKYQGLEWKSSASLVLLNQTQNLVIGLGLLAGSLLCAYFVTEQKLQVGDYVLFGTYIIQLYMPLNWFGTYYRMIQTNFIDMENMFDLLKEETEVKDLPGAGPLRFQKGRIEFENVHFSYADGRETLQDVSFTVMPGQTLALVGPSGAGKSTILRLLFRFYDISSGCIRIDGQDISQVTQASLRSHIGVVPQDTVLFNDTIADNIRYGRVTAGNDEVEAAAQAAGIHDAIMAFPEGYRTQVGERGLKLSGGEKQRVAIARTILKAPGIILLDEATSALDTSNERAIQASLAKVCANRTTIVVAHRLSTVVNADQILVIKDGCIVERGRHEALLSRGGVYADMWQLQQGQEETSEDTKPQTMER

[16] = promoters of myeloid differentiation in arrested cells, primary screen, cell-based, GFP/MAC1 double positive, flow cytometry, validation set (AID 588685;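 active means differentiation response of at least 50%, scaled between solvent and reference control, from cells with both markers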;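 further: compound exposure lasts four days before antibody staining and flow analysis; 0% = DMSO wells and 100% = 5 µM fulvestrant positive control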); conditions: ER-HoxA9 marrow cells, stronger effect = higher value, normalized: vehicle 0, fulvestrant 100

Compound	percent of DMSO control GFP [1]	GFP response vs DMSO [2]	percent response of DMSO control [3]	GFP response vs DMSO [4]	GFP response, % of DMSO [5]	double positive events [6] [%]	vesicle binding response [6]	inhibition [7]	superoxide response (% of plate) [8]	aptamer binding inhibition [9]	response [10]	inhibition [11]	response [12]	binding (% of control) [13]	efflux inhibition (fraction of control) [14]	inhibition [15]	differentiation response [16]
CC(C)C(=O)Nc1ccc2c3c(cccc13)CC2	95% (inactive)	98.5% (inactive)	92% (inactive)	124% (inactive)	102% (inactive)	62.6	191% (inactive)	10.5% (inactive)	99.4% (inactive)	5% (inactive)	21.1% (inactive)	18.6% (inactive)	-2.45% (inactive)	94.9% (inactive)	-0.24 (inactive)	8% (inactive)	5.6% (inactive)
COc1cc(C(=S)N(C)C)ccc1O	107% (inactive)	104% (inactive)	113% (inactive)	92.6% (inactive)	116% (inactive)	62.6	115% (inactive)	-11.8% (inactive)	92.7% (inactive)	-1% (inactive)	8.54% (inactive)	-1.41% (inactive)	3.06% (inactive)	101% (inactive)	-0.005 (inactive)	-8% (inactive)	15.9% (inactive)
Cc1csc(N)n1	101% (inactive)	105% (inactive)	114% (inactive)	86.9% (inactive)	101% (inactive)	69.2	201% (inactive)	-7.12% (inactive)	87% (inactive)	-1% (inactive)	4.23% (inactive)	5.92% (inactive)	-1.8% (inactive)	105% (inactive)	-0.31 (inactive)	12% (inactive)	9.01% (inactive)
Cc1oc2c(O)c(O)ccc2c(=O)c1-c1ccccc1	87.8% (inactive)	107% (inactive)	106% (inactive)	74.3% (inactive)	90.8% (inactive)	59.4	119% (inactive)	-1.3% (inactive)	110% (inactive)	3% (inactive)	-8.83% (inactive)	-5.67% (inactive)	-1.26% (inactive)	107% (inactive)	0.45 (active)	9% (inactive)	-2.46% (inactive)
COc1cc(C)nc(-n2nc(C)cc2OC)n1	101% (inactive)	103% (inactive)	96.6% (inactive)	92.7% (inactive)	102% (inactive)	61.8	5320% (inactive)	-12.9% (inactive)	88.7% (inactive)	1% (inactive)	-8.04% (inactive)	2.91% (inactive)	48.8% (active)	95.9% (inactive)	0.02 (inactive)	2% (inactive)	8.06% (inactive)
N#Cc1cc2c([nH]c1=O)CCCC2	103% (inactive)	98.3% (inactive)	108% (inactive)	90.7% (inactive)	108% (inactive)	63.2	184% (inactive)	16.1% (inactive)	89.5% (inactive)	0% (inactive)	-10.3% (inactive)	-13.1% (inactive)	12.5% (inactive)	97.7% (inactive)	-0.04 (inactive)	-2% (inactive)	-5.62% (inactive)
Cc1ccc(S(=O)(=O)NC(C(=O)Oc2ccc3c(C(F)(F)F)cc(=O)oc3c2)c2ccccc2)cc1 (stereo not drawn)	98.1% (inactive)	102% (inactive)	100% (inactive)	115% (inactive)	107% (inactive)	62.2	183% (inactive)	-6.23% (inactive)	106% (inactive)	-1% (inactive)	5.6% (inactive)	59.2% (active)	-16.5% (inactive)	92.6% (inactive)	0.12 (inactive)	-3% (inactive)	0.92% (inactive)
CSc1cccc(NC(=O)/C=C/c2ccccc2)c1	91.3% (inactive)	90.5% (inactive)	88.6% (inactive)	83.1% (inactive)	80.5% (inactive)	62.5	219% (inactive)	15.2% (inactive)	114% (inactive)	1% (inactive)	1.66% (inactive)	7.39% (inactive)	1.17% (inactive)	104% (inactive)	-0.38 (inactive)	10% (inactive)	9.01% (inactive)
COC(=O)c1cc(OC)c(OC)cc1NC(=O)CN1C(=O)c2ccccc2C1=O	97.1% (inactive)	113% (inactive)	93.9% (inactive)	118% (inactive)	99.4% (inactive)	54.6	150% (inactive)	-22.3% (inactive)	103% (inactive)	-2% (inactive)	-5.28% (inactive)	-9.37% (inactive)	-5.26% (inactive)	98.4% (inactive)	-0.03 (inactive)	2% (inactive)	-23.2% (inactive)
